According to the supplement of paper PMC10646978:
± gives the standard deviation.

Key:
Settings in all cases: modulator concentration 10 µM
[1] = system: RAW-Dual (murine macrophage reporter line); assay: NF-kB reporter (SEAP) activity fold change vs agonist alone; higher = enhanced NF-kB activity
In short: (§1)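 RAW-Dual murine macrophage reporter cells were plated at 50 000 per well in 384-well plates, pin-transferred compound to 10 μM final, and pre-incubated for 1 hour at 37 °C before a PRR agonist was added and the cells incubated overnight. NF-κB activity was read from supernatant SEAP with QUANTI-Blue at 620 nm absorbance, and IRF activity from Lucia luciferase with QUANTI-Luc by luminescence. Each signal was expressed as fold change by dividing by the mean agonist-only control on the same plate. Two replicate plates were averaged, with errors obtained by propagation.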

[2] = system: RAW-Dual (murine macrophage reporter line); assay: IRF reporter (Lucia luciferase) activity fold change vs agonist alone; higher = enhanced IRF activity
In short: as §1

[3] = system: RAW-Dual (murine macrophage reporter line); assay: viability score (confluency relative to resting cells, overnight) (fraction); higher = more viable, active = viable (0.7 or more)
In short: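 Two confluency masks, generated with IncuCyte software over all imaged wells, were applied to IncuCyte images of RAW-Dual macrophages. The cells, in 384-well plates, had been exposed overnight to 10 μM final compound. The viability score is confluency as a fraction of resting cells, and a compound met the cutoff only with both masks above 70% of resting cells.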

[4] = agonist: CpG ODN 1826 0.5 ug/mL

Structure (SMILES) | NF-kB reporter [1, 4] | NF-kB reporter ([1]; agonist: LPS 0.1 ug/mL) | NF-kB reporter ([1]; agonist: MPLA […]) | IRF reporter ([2]; agonist: 3'3'-cGAMP 10 ug/mL) | IRF reporter ([2]; agonist: LPS 0.1 ug/mL) | IRF reporter ([2]; agonist: MPLA […]) | viability score [3]
CCOC(=O)C1=C(C)NC(C)=C(C(=O)OCC)C1c1ccc(F)cc1 | 0.796 ± 0.067 | 0.729 ± 0.059 | 1.8 ± 0.067 | 1.05 ± 0.037 | 0.987 ± 0.059 | 4.4 ± 0.55 | 0.244 (inactive)
CN(C/C=C/C#CC(C)(C)C)Cc1cccc2ccccc12 | 0.812 ± 0.066 | 0.987 ± 0.059 | 1.08 ± 0.095 | 1.12 ± 0.055 | 1.24 ± 0.078 | 1.27 ± 0.12 | 1.01 (active)
CC(c1ccccc1)c1nnc(NC(=O)c2ccco2)s1 (stereo unspecified) | 0.853 ± 0.29 | 1.12 ± 0.12 | 1.04 ± 0.1 | 0.906 ± 0.027 | 1.13 ± 0.23 | 1.3 ± 0.32 | 0.968 (active)
CC(=O)OC1(C(C)=O)CCC2C3C=C(C)C4=CC(=O)CCC4(C)C3CCC21C (stereo unspecified) | 1.18 ± 0.088 | 1.08 ± 0.054 | 1.21 ± 0.026 | 1.04 ± 0.069 | 0.875 ± 0.1 | 0.986 ± 0.14 | 0.995 (active)
CC(C)(C)NC[C@H](O)COc1nsnc1N1CCOCC1.O=C(O)/C=C\C(=O)O | 1.19 ± 0.2 | 1.13 ± 0.43 | 0.917 ± 0.056 | 0.906 ± 0.031 | 1.3 ± 0.34 | 1.21 ± 0.14 | 0.992 (active)
O=C(O)c1ccc2c(c1)nc(Nc1cccc(Cl)c1)c1ccncc12 | 1.24 ± 0.19 | 1.35 ± 0.35 | 1.4 ± 0.34 | 0.993 ± 0.033 | 1.39 ± 0.32 | 0.832 ± 0.083 | 0.986 (active)
Nc1ncnc2c1ncn2C1OC(COP(=O)(O)O)C(O)C1O (stereo unspecified) | 1.9 ± 0.51 | 1.3 ± 0.089 | 1.55 ± 0.11 | 1.44 ± 0.052 | 1.19 ± 0.13 | 1.19 ± 0.14 | 0.97 (active)
CCCCc1oc2ccccc2c1C(=O)c1cc(I)c(OCCN(CC)CC)c(I)c1 [Prestw-409] | 0.41 ± 0.08 | 0.977 ± 0.075 | 1.15 ± 0.11 | 0.574 ± 0.025 | 1.32 ± 0.2 | 1.51 ± 0.29 | 1.04 (active)
Cc1oncc1C(=O)Nc1ccc(C(F)(F)F)cc1 | 2.06 ± 0.4 | 1.1 ± 0.16 | 1.09 ± 0.071 | 1.31 ± 0.045 | 1.12 ± 0.29 | 2.03 ± 0.2 | 0.357 (inactive)
Nc1nc(N)c2nc(-c3ccccc3)c(N)nc2n1 | 0.861 ± 0.15 | 1.03 ± 0.17 | 0.891 ± 0.056 | 0.56 ± 0.017 | 1.17 ± 0.27 | 1.18 ± 0.18 | 0.92 (active)
COc1ccc(CCNCC(O)COc2cccc(C)c2)cc1OC.Cl (stereo unspecified) | 0.68 ± 0.16 | 1.15 ± 0.057 | 1.06 ± 0.099 | 0.824 ± 0.029 | 1.19 ± 0.14 | 1.43 ± 0.25 | 0.985 (active)
Cc1ccc(CSCCNC(=O)CN(c2cccc(C)c2)S(C)(=O)=O)cc1 | 0.951 ± 0.09 | 1.01 ± 0.056 | 0.99 ± 0.061 | 0.998 ± 0.025 | 1.44 ± 0.2 | 1.15 ± 0.2 | 1 (active)
Cl.Cl.Fc1ccc(C(c2ccc(F)cc2)N2CCN(CC=Cc3ccccc3)CC2)cc1 | 0.834 ± 0.063 | 0.999 ± 0.065 | 1.15 ± 0.029 | 0.956 ± 0.089 | 0.896 ± 0.051 | 1.1 ± 0.16 | 0.996 (active)
